Measured values from PubChem BioAssay.
Values without a mark were called inactive. The source made the active and inactive calls.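 How the source made its calls, unless noted: active means mean inhibition above 46.68%, the untreated control wells mean plus 3 SD; inactive means the rest.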

How the values were obtained:
[1] = biological target: Nuclear receptor coactivator 1 (Homo sapiens) (UniProt Q15788); assay: NCOA1 GAL4-fusion reporter inhibition – cell-based, luminescence, quadruplicate, confirmation (AID 588820); conditions: HEK293 GAL4-SRC1 luciferase reporter, at 3.6 µM, active compounds read high;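 further: 0% = DMSO wells and 100% = gossypol 36 µM treated wells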
Sequence of Nuclear receptor coactivator 1 (Homo sapiens) (Q15788 whole entry, looked up, the tested form may be a part): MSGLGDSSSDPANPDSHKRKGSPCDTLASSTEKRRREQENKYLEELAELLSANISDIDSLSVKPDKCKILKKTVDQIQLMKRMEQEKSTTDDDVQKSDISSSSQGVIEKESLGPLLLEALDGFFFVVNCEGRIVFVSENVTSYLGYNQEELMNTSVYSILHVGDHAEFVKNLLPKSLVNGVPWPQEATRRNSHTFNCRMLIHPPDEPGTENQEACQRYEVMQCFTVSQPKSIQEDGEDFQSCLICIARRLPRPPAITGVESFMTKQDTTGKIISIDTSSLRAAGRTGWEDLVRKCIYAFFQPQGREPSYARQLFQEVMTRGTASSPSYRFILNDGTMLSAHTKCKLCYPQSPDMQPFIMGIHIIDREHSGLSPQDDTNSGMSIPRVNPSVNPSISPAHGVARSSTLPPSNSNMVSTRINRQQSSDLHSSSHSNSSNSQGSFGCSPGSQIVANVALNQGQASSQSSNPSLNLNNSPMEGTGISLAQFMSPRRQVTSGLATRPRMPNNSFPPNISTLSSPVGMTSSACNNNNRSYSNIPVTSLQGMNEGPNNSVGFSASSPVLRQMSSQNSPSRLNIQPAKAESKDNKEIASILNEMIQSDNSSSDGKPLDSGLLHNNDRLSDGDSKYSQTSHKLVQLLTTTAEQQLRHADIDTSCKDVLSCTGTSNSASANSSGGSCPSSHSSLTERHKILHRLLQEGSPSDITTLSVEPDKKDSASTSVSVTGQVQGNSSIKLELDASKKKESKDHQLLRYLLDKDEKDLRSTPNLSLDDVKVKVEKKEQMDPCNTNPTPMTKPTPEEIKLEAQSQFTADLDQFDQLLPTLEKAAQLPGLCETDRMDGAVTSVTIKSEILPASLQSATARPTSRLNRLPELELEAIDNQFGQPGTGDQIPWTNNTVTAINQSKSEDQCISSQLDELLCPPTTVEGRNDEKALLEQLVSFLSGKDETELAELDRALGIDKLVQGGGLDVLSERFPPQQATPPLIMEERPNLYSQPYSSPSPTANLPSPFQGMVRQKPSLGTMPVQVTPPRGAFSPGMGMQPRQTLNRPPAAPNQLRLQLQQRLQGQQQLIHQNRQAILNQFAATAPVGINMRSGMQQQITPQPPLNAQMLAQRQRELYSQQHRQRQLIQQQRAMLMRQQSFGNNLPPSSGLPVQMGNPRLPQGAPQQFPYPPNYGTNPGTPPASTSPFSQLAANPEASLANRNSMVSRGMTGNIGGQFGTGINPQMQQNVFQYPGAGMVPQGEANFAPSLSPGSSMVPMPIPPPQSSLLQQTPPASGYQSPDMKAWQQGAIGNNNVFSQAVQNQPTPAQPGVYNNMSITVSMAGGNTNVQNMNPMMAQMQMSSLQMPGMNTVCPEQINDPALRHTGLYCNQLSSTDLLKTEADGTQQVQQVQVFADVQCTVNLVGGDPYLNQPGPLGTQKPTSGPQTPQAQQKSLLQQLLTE

[2] = repression of VP16-driven luciferase reporter – cell-based, luminescence, high throughput, counter-screen for SRC1 inhibitor project (AID 588824; in the data active means inhibition above about 25%); conditions: cell-based VP16 transactivation luciferase luminescence; at 3.6 µM; active compounds read high

Compound | inhibition [1] [%] | inhibition [2]
COc1ccc(-c2cc(C(=O)NCCCN3CCOCC3)c3ccccc3n2)cc1OC | -12.4 | -2.84%
Cc1sc2ncnc(N3CCN(C(=O)c4ccco4)CC3)c2c1C | -0.07 | 7.79%
CCN(CC)S(=O)(=O)c1cccc(C(=O)OCC(=O)Nc2ccc3c(c2)c2ccccc2n3CC)c1 | -11.9 | 24.3%
CC(C)N1C(=O)c2ccccc2N(Cc2ccccc2)S1(=O)=O | -4.94 | 1.81%
Cc1nc2ccccn2c1-c1ccnc(=S)[nH]1 | 31.1 | 11.1%
COc1ccc(-c2cc(N3C(=O)Nc4ccccc4N3O)n[nH]2)c(OC)c1 | 25.8 | 20.1%
COc1ccc(CCN2C(=O)C3C4C=CC(C3C2=O)C2C(=O)N(CCc3ccc(OC)c(OC)c3)C(=O)C42)cc1OC (configuration not stated) | -5.96 | 11.5%
CCOc1ccc(CSC(=N)N)cc1Cl | -21.1 | 9.52%
Cc1cc(NC(=O)C(Cl)c2ccccc2)no1 (configuration not stated) | -11.5 | 3.89%
COc1ccccc1/C=C\C(=O)NCC(=O)N/N=C/c1cccc(OC)c1O | 26.9 | 14.2%
CCCS(=O)(=O)c1c(S(=O)(=O)CCC)c2c(C)cccn2c1C(=O)N/N=C/c1cc(O)cc(O)c1 | 20.8 | 24.6%
C=C(C)c1cccc(C(C)(C)NC(=O)N(Cc2ccccc2)Cc2ccco2)c1 | -2.08 | -0.46%
O=C1c2cccc(NCCCNCCO)c2C(=O)c2cccc(NCCCNCCO)c21 | 7.28 | 16.3%
O=C(Nc1ccccc1)N1CCCN(c2ccc(C(F)(F)F)cn2)CC1 | -0.62 | -2.54%
CN(Cc1cccs1)C(=O)CN1CCN(S(=O)(=O)c2ccc3c(c2)OCCCO3)CC1 | -16.6 | -8.72%
O=C(CNC(=O)Cc1ccccc1)N=Nc1c(O)n(Cc2ccc3c(c2)OCO3)c2ccccc12 | 3.52 | 3.04%
O=C(CC1CCC1)Nc1cccc2c([N+](=O)[O-])cccc12 | 9.39 | -5.85%
COc1ccc(-c2cc(C(=O)N(C)CC(=O)Nc3cccc(F)c3)c3ccccc3n2)cc1OC | -19.1 | -8.17%
Fc1cccc(CSc2nnc3ccc(-c4ccncc4)nn23)c1 | 21.7 | 9.73%
O=C(O)CC1S/C(=N\N=C2CCCCCC2)N(c2ccccc2)C1=O (configuration not stated) | -22.2 | -9.41%
Cc1ccccc1CN1CCN(C(=O)CC(C)C)CC1 | -18.4 | -7.73%
Cc1cc(C)n(-c2ccc(C(=O)Nc3ccc(S(=O)(=O)NCc4ccco4)cc3)cc2)n1 | -5.13 | 24.2%
CCNc1nc(NC(C)(C)C)nc(N2CCCCC2)n1 | 8.01 | 12.6%
O=C(COc1ccc([N+](=O)[O-])cc1)Nc1ccccc1C(=O)NC1CC1 | 2.87 | -1.57%

Compound | inhibition [1] [%] | inhibition [2]
CCNC(=O)C1(C)CCCN(Cc2ccc3ccccc3c2Br)C1 (configuration not stated) | 11 | 13.3%
Cc1cc(OC(C)C(=O)Nc2ccncc2)ccc1Cl (configuration not stated) | -0.51 | 7.56%
O=C(CSc1nc2[nH]ncc2c(=O)[nH]1)N1CCCCC1 | -8.66 | -6.86%
CCC1(c2ccccc2)NC(=O)N(CC(=O)Nc2ccccc2C(=O)NC2CCCC2)C1=O (configuration not stated) | -5.15 | -0.59%
COc1ccc(CC(=O)Nc2ccc3c(c2)CCC3)cc1OC | 10.1 | 2.91%
COc1ccc(O)c(C2(O)C(=O)c3ccccc3C2=O)c1 | -5.99 | 3.91%
O=C(c1ccccc1Sc1ccccc1[N+](=O)[O-])N1CCCCC1 | 10.1 | 14.3%
CCc1nc2c(OCc3c(C)noc3C)cccn2c1N(C=O)Cc1ccccc1 | -4.23 | -5.1%
O=C(c1ccccc1)C1CCN(C(=O)c2ccc(Cl)cc2)CC1 | 7.58 | 5.47%
O=C(NC1CCCCC1)c1n[nH]c2c1CCCCC2 | -44.7 | -18.1%
O=C(COC(=O)CCC(=O)c1ccccc1)Nc1nnc(-c2ccccc2)o1 | -19.6 | -8.55%
Cc1nn(-c2ccccc2)c(C)c1NC(=O)COC(=O)C1CC(=O)N(CCc2ccccc2)C1 (configuration not stated) | -14.4 | 2.89%
NC(N)=N/N=C/c1ccc(Cl)c([N+](=O)[O-])c1 | -20.2 | -0.27%
CC1CCc2c(sc3ncnc(N4CCOCC4)c23)C1 (configuration not stated) | 40 | 26.6% (active)
CCOC(=O)c1ccc2c(c1)n(CC)c(/C=C/N(C)c1ccccc1)[n+]2CC | 29.7 | 62.3% (active)
O=C(c1cc(COc2c(F)cccc2F)on1)N1CCC(c2ccncc2)CC1 | -8.98 | 19.7%
COc1cc2c(cc1NC(=O)/C=C/c1cc(OC)c(OC)c(OC)c1)oc1ccccc12 | 3.29 | -2.37%
COc1ccc(-n2c(SC(C)C(=O)Nc3ncc(Cl)cc3Cl)nc3ccccc32)cc1 (configuration not stated) | 35.4 | 79.4% (active)
COc1ccc(CCNC(=O)[C@H](CCSC)NC(=O)N2CCn3c2nc2ccccc23)cc1OC | 1.44 | -3.22%
CCOC(=O)c1ccc(NC(=O)c2ccc(CN3CCc4ccccc4C3)cc2)cc1 | -48.8 | 30.4% (active)
Cc1ccc(OCC(=O)Oc2c(C)cccc2C)cc1C | -3.92 | -9.72%
CC(C(=O)Nc1ccon1)N1C(=O)c2ccccc2S1(=O)=O (configuration not stated) | -3.82 | 11.8%
COc1ccc(C(=O)Cn2c(Br)nc3c2c(=O)n(C)c(=O)n3C)cc1 | -2.41 | 11.5%
CC(=O)OCC1OC(n2cc(F)c(=O)[nH]c2=O)C(OC(C)=O)C1OC(C)=O (configuration not stated) | 5.02 | 22.9%

Compound | inhibition [1] [%] | inhibition [2]
NS(=O)(=O)c1ccc(CNC(=O)c2cnccn2)cc1 | -22.2 | -8.37%
COc1cc(OC)c(OC)cc1/C=C1\CC(C)C/C(=C\c2cc(OC)c(OC)cc2OC)C1=O (configuration not stated) | -33.6 | 2.73%
CCCCC(=O)NC(c1cccc([N+](=O)[O-])c1)c1ccc2cccnc2c1O (configuration not stated) | 13.2 | 24%
CCOc1cccc(/C=N/NC(=O)c2cccnc2)c1O | 17.4 | 9.63%
Cc1ccc2oc(C(=O)NC3CCS(=O)(=O)C3)cc(=O)c2c1 (configuration not stated) | -6.08 | -12.1%
O=C(N/N=C/c1cc(Cl)ccc1O)c1ccccc1Br | 12.6 | 7.53%
CCOc1ccc(CCN2C(=S)N([C@@H](CC(C)C)CN3CCC[C@@H]3CN3C(=S)NC[C@@H]3CC(C)C)C[C@@H]2CC(C)C)cc1 | 3.98 | 5.15%
Cc1cccc(N2CCN(S(=O)(=O)c3cc(-c4cc(C)no4)ccc3C)CC2C)c1 (configuration not stated) | -10.5 | 33.8% (active)
CCCC(C)NC(=O)C1c2ccccc2Oc2ccccc21 (configuration not stated) | -0.82 | -7.9%
Cc1nn(CC(=O)N2CCN(c3cccc(C(F)(F)F)c3)CC2)c(=O)c2cccn12 | 23.4 | 8.52%
O=C(CCCCC(=O)NN=Cc1ccccc1O)NN=Cc1ccccc1O | 37.3 | 39% (active)
COc1ccc(Nc2ncnc3ccc(C)cc23)cc1 | 26.8 | 15.7%
COc1ccc(-c2nnc(NC(=O)CSc3ccccc3)s2)cc1OC | 1.2 | -8.89%
COc1ccc(C(=O)N2CCN(c3ccc(NC(=O)c4cccs4)cc3)CC2)cc1 | 2.7 | -1.25%
O=C(Nc1ccn(Cc2c(F)c(F)c(F)c(F)c2F)n1)c1ccc(COc2ccccc2Cl)cc1 | 3.66 | 8.16%
O=C(NCc1cccc(C(F)(F)F)c1)c1csc([C@@H]2O[C@H](CO)[C@H](O)[C@H](O)[C@H]2O)n1 | -9.94 | -4.13%
Cc1cc(C)nc(/N=C(\N)Nc2ccc(CC(=O)OC(C)C)cc2)n1 | -11.9 | 16.6%
CC(=C\c1ccccc1)/C=C1/SC(=S)N(CCC(=O)O)C1=O | -20.4 | -5.15%
c1ccc(Cc2nnc3sc(-c4ccncc4)nn23)cc1 | 5.92 | -1.52%
FC(F)(F)c1cccc(Oc2ccc3c(C(F)(F)F)cc(C(F)(F)F)nc3n2)c1 | -2.81 | -6.43%
O=C(CSC1=NS(=O)(=O)c2cc(Cl)ccc2N1)Nc1ccccc1C(F)(F)F | -22.4 | -12.3%
CCc1ccc(CNC(=O)C2CCCN(S(=O)(=O)N(CC)c3ccccc3)C2)cc1 (configuration not stated) | -39.2 | -3.99%
CCOC1(OCC)OC(c2ccccc2)=C(C#N)C(C=Cc2ccccc2)C1(OCC)OCC (configuration not stated) | 0.8 | 4.67%
